In PubChem BioAssay AID1159580 (chemical genetic matrix, 2015):
Among all 5,500 compounds or so, about 2,000 (36%) were called active. Inconclusive results (about 18%) are left out. Rule as the data show it: active = normalized growth mostly below about 0.91 (no sharp cut-off); inconclusive = no clear call, values can overlap the other calls; inactive = mostly above about 0.92. The list shows a part of the results.

Experiment: chemical genetic growth profiling, strain panel (AID 1159580);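 also: tested at 20 µM; growth read once vehicle control cultures reached saturation at 30 °C; 1 = growth at the plate median or of vehicle wells; lower values mean less growth of the strain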
Conditions: S. cerevisiae deletion strains, growth OD
[1] = locus YAR019C, strain CDC15, hits give low values
[2] = locus YBL105C, strain PKC1, hits give low values
[3] = locus YBR135W, strain CKS1, hits give low values
[4] = locus YBR136W, strain MEC1, hits give low values
[5] = locus YBR160W, strain CDC28, hits give low values
[6] = locus YDL017W, strain CDC7, hits give low values
[7] = locus YDL028C, strain MPS1, hits give low values
[8] = locus YDL101C, strain DUN1, hits give low values
[9] = locus YDL108W, strain KIN28, hits give low values
[10] = locus YDL132W, strain cdc53, hits give low values
[11] = locus YDL214C, strain PRR2, hits give low values
[12] = locus YDR052C, strain DBF4, hits give low values
[13] = locus YDR054C, strain cdc34, hits give low values
[14] = locus YDR226W, strain ADK1, hits give low values
[15] = locus YDR477W, strain SNF1, hits give low values
[16] = locus YER123W, strain YCK3, hits give low values
[17] = locus YER133W, strain GLC7, hits give low values
[18] = locus YFL009W, strain cdc4, hits give low values
[19] = locus YFL029C, strain CAK1, hits give low values
[20] = locus YFR003C, strain YPI1, hits give low values
[21] = locus YFR019W, strain FAB1, hits give low values
[22] = locus YFR028C, strain CDC14, hits give low values
[23] = locus YGR040W, strain KSS1, hits give low values
[24] = locus YGR052W, strain FMP48, hits give low values
[25] = locus YGR092W, strain DBF2, hits give low values
[26] = locus YHR030C, strain SLT2, hits give low values
[27] = locus YHR079C, strain IRE1, hits give low values
[28] = locus YHR082C, strain KSP1, hits give low values
[29] = locus YHR205W, strain SCH9, hits give low values
[30] = locus YIL147C, strain SLN1, hits give low values
[31] = locus YJL095W, strain BCK1, hits give low values
[32] = locus YJL128C, strain PBS2, hits give low values
[33] = locus YJL157C, strain FAR1, hits give low values
[34] = locus YJR016C, strain ILV3, hits give low values
[35] = locus YJR066W, strain TOR1 (second series), hits give low values
[36] = locus YJR066W, strain TOR1, hits give low values
[37] = locus YKL048C, strain ELM1, hits give low values
[38] = locus YKL067W, strain YNK1, hits give low values
[39] = locus YKL101W, strain HSL1, hits give low values
[40] = locus YKL193C, strain SDS22, hits give low values
[41] = locus YKL203C, strain TOR2, hits give low values
[42] = locus YLR113W, strain HOG1, hits give low values
[43] = locus YLR133W, strain CKI1, hits give low values
[44] = locus YLR403W, strain SFP1, hits give low values
[45] = locus YML070W, strain DAK1, hits give low values
[46] = locus YMR001C, strain CDC5, hits give low values
[47] = locus YMR205C, strain PFK2 (second series), hits give low values
[48] = locus YMR277W, strain FCP1, hits give low values
[49] = locus YNL006W, strain LST8, hits give low values
[50] = locus YNL020C, strain ARK1, hits give low values
[51] = locus YNL161W, strain CBK1, hits give low values
[52] = locus YNL183C, strain NPR1, hits give low values
[53] = locus YNL207W, strain RIO2, hits give low values
[54] = locus YNL222W, strain SSU72, hits give low values
[55] = locus YNL307C, strain MCK1 (second series), hits give low values
[56] = locus YOL078W, strain AVO1, hits give low values
[57] = locus YOL136C, strain PFK27, hits give low values
[58] = locus YOR061W, strain CKA2, hits give low values
[59] = locus YOR119C, strain RIO1, hits give low values
[60] = locus YOR231W, strain MKK1, hits give low values
[61] = locus YOR329C, strain SCD5, hits give low values
[62] = locus YPL031C, strain PHO85, hits give low values
[63] = locus YPL153C, strain RAD53, hits give low values
[64] = locus YPL204W, strain HRR25, hits give low values
[65] = locus YPL209C, strain IPL1, hits give low values
[66] = locus YPL256C, strain CLN2, hits give low values
[67] = locus YPR025C, strain CCL1, hits give low values
[68] = locus YPR106W, strain ISR1, hits give low values
[69] = locus YPR111W, strain DBF20, hits give low values
[70] = strain NNK1, hits give low values
[71] = strain TSCII, hits give low values

Measured: normalized growth

Cc1nc(C(F)(F)F)c(C(=O)O/N=C(/N)c2ccc(Cl)cc2)s1
inactive: [1] 0.98 | [2] 0.975 | [3] 0.98 | [4] 0.968 | [5] 0.983 | [6] 0.988 | [7] 0.974 | [8] 0.994 | [9] 0.98 | [10] 0.997 | [11] 0.967 | [12] 0.988 | [13] 1 | [14] 0.991 | [15] 0.942 | [16] 0.92 | [17] 0.942 | [18] 0.974 | [19] 0.983 | [20] 0.982 | [21] 0.938 | [22] 0.98 | [23] 0.941 | [24] 0.952 | [25] 0.933 | [26] 0.999 | [27] 0.83 | [28] 1.14 | [29] 0.921 | [30] 0.978 | [31] 0.818 | [32] 0.978 | [33] 0.952 | [34] 0.984 | [35] 0.926 | [36] 1.06 | [37] 1 | [38] 0.974 | [39] 0.983 | [40] 0.954 | [41] 1.03 | [43] 0.948 | [44] 0.905 | [45] 0.939 | [46] 0.973 | [47] 0.941 | [48] 0.974 | [49] 0.985 | [50] 0.945 | [51] 0.984 | [52] 0.876 | [53] 0.972 | [54] 0.977 | [55] 0.963 | [56] 0.97 | [57] 0.946 | [58] 0.948 | [59] 0.983 | [60] 0.831 | [61] 0.974 | [62] 0.947 | [63] 0.937 | [64] 0.921 | [65] 0.982 | [67] 0.993 | [68] 0.987 | [69] 0.976 | [70] 0.995 | [71] 0.974
active: [42] 0.79 | [66] 0.795

CCC1CCC(C)N(C(=S)Nc2ccc(Br)cc2C)C1 (stereo not drawn)
inactive: [1] 0.965 | [2] 0.976 | [3] 0.955 | [4] 0.971 | [5] 0.953 | [6] 0.966 | [7] 0.961 | [8] 0.958 | [9] 0.96 | [10] 0.956 | [11] 0.987 | [12] 0.969 | [13] 0.953 | [14] 0.963 | [15] 0.955 | [16] 0.936 | [17] 0.961 | [18] 0.956 | [19] 0.963 | [20] 0.978 | [21] 0.995 | [22] 0.967 | [23] 0.963 | [24] 1.11 | [25] 0.964 | [27] 0.979 | [28] 1.05 | [29] 0.993 | [30] 0.968 | [31] 0.913 | [32] 0.927 | [33] 0.986 | [34] 0.964 | [35] 1.01 | [36] 0.987 | [37] 0.956 | [38] 1 | [39] 0.95 | [40] 0.951 | [41] 1.05 | [42] 0.924 | [43] 0.98 | [44] 0.992 | [45] 0.958 | [46] 0.961 | [47] 0.973 | [48] 0.962 | [49] 0.966 | [50] 0.974 | [51] 0.948 | [52] 0.967 | [53] 0.957 | [54] 0.963 | [55] 0.948 | [56] 0.959 | [57] 0.964 | [58] 0.948 | [59] 1.08 | [60] 0.957 | [61] 0.968 | [62] 0.968 | [63] 0.955 | [64] 0.969 | [65] 0.967 | [66] 0.906 | [67] 0.959 | [68] 0.978 | [69] 0.979 | [70] 0.962 | [71] 0.95
active: [26] 0.84

CCCC1c2ccsc2CCN1C(=S)Nc1ccc(Cl)cc1Cl (stereo not drawn)
inactive: [1] 0.969 | [2] 0.971 | [3] 0.983 | [4] 0.972 | [5] 0.984 | [6] 0.973 | [7] 0.971 | [8] 0.984 | [9] 0.987 | [10] 0.98 | [11] 0.984 | [12] 0.981 | [13] 0.962 | [14] 0.968 | [15] 0.974 | [16] 0.952 | [17] 0.968 | [18] 0.971 | [19] 0.967 | [20] 0.975 | [21] 0.986 | [22] 0.963 | [23] 0.959 | [24] 1 | [25] 0.946 | [26] 0.922 | [27] 0.975 | [28] 0.987 | [29] 0.878 | [30] 0.973 | [31] 0.961 | [32] 0.946 | [33] 0.981 | [34] 0.972 | [35] 0.946 | [36] 0.981 | [37] 0.975 | [38] 0.97 | [39] 0.964 | [40] 0.969 | [41] 1.02 | [42] 0.897 | [43] 0.974 | [44] 0.931 | [45] 0.944 | [46] 0.977 | [47] 0.968 | [48] 0.977 | [49] 0.991 | [50] 0.986 | [51] 0.98 | [52] 0.966 | [53] 0.97 | [54] 0.976 | [55] 0.973 | [56] 0.974 | [57] 0.958 | [58] 0.964 | [59] 1.02 | [60] 0.978 | [61] 0.974 | [62] 0.966 | [63] 0.971 | [64] 0.985 | [65] 0.974 | [66] 0.932 | [67] 0.983 | [68] 0.973 | [69] 0.959 | [70] 0.965 | [71] 0.959
